Assay outcomes: PubChem, National Center for Advancing Translational Sciences (NCATS)
HepG2 viability – qHTS for Inhibitors of TGF-b: Cytotox Counterscreen. HepG2 CAGA-GFP viability, ATP luminescence, 18 h. Potency, µM (titrated, usually from 46.1 µM), without a hit: at the highest dose activity change, negative = cytotoxicity, most hits filed as cytotoxic. 410,000 tested, 0.76% active. AID 588856, 2011; note: potency is the fitted concentration of half-maximal effect
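HepG2 CAGA-GFP cells (1000/well, DMEM with 1% FBS) received compound, then TGF-beta at 500 pg/mL final, and were incubated 18 hours at 37 degrees C. Viability was read by CellTiter-Glo luminescence. Media-only wells were set as complete cell-killing and DMSO as no toxicity.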
ATXN2 expr inh – Primary qHTS for Inhibitors of ATXN expression. 360,000 tested, 0.72% active. HEK-293 ATXN2-luciferase reporter, luminescence, 24 h. Potency, µM (doses to about 57 µM), inactives show at the highest dose activity change, negative = inhibition, most hits filed as inhibitors. AID 1745845, 2022; note: potency is the fitted concentration of half-maximal effect; % is set by controls: 0 for no effect and ±100 for the full control effect; nearly all actives have a fitted effect of over 55% in size
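qHTS (up to 57 uM final) was run with 24 h compound exposure of reporter cells at 37 °C. Each well was multiplexed: SteadyGlo luminescence measured ATXN2-luciferase expression after a fluorogenic Gly-Phe-AFC viability readout (25 uM final).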
Six1-Eya2 blk – qHTS Assay for Inhibitors of the Six1/Eya2 Interaction. Homeobox protein SIX1 (Homo sapiens) + Protein phosphatase EYA2 (Homo sapiens), …. 360,000 tested, 0.56% active. activity change, % (concentration not given with the values). AlphaScreen GST-Six1/His-Eya2 binding, biochemical; stronger effect = lower value; in the data active = activity change below about -65%; inconclusive = mostly about -30% to -63%; note: % is set by controls: 0 for no effect and ±100 for the full control effect
Target sequence (O00167 whole entry, looked up): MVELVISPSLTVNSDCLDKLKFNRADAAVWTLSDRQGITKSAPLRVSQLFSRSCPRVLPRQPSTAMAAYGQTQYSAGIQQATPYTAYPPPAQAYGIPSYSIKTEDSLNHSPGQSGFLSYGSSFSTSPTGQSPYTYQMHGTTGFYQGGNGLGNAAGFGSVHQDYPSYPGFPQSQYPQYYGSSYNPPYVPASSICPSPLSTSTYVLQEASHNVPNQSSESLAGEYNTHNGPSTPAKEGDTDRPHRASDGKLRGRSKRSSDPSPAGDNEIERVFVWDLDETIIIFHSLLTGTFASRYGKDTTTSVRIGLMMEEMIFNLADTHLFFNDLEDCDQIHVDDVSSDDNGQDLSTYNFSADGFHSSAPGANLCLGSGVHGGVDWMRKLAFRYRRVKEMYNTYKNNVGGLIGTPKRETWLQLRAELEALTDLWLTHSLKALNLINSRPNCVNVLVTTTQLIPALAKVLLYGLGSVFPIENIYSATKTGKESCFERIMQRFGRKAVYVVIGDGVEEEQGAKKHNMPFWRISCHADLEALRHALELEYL
Target sequence (Q15475 whole entry, looked up): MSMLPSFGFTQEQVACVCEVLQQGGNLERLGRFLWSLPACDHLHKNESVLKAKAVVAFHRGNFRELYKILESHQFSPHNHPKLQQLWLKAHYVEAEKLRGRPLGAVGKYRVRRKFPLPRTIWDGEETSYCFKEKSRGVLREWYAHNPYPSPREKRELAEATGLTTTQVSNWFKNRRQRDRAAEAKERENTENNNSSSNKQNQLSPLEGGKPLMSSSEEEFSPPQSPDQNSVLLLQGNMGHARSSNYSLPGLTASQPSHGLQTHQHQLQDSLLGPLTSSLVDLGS
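Compounds are tested against tagged Six1 and Eya2 proteins bridged by glutathione donor and nickel acceptor beads; after a one-hour incubation at 37 °C without light, AlphaScreen emission is recorded.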
TGFb inhibitor – qHTS for Inhibitors of TGF-b. AID 588855, 2011. HepG2 CAGA-GFP TGF-b/SMAD3 reporter, GFP fluorescence, 18 h; TGF-beta stimulated, 500 pg/mL final. Potency, µM (top dose mostly 46.1 µM), inactives show top-dose activity, negative = inhibition, most hits filed as inhibitors. 410,000 tested, 1.2% active; note: potency is the fitted concentration of half-maximal effect; % is set by controls: 0 for no effect and ±100 for the full control effect; nearly all actives have a fitted effect of over 65% in size
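Inhibition was scored as loss of TGF-beta-induced (500 pg/mL final, 18 hours, 37 degrees C) GFP in HEPG2 cells carrying a CAGA-GFP reporter, in DMEM with 1% FBS. Well GFP was summed per cell; Activity was normalised to unstimulated and stimulated DMSO wells, then concentration-response fitting.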
CtBP-E1A inh – qHTS Assay for Inhibitors of the CtBP/E1A Interaction | activity change, % (test concentration not listed) | 340,000 tested, 0.49% active | CtBP / adenovirus E1A interaction (AlphaScreen) | AlphaScreen GST-E1A/His-CtBP binding, 1536-well; stronger effect = lower value; in the data active = activity change below about -65%; inconclusive = mostly about -30% to -63%; note: % is set by controls: 0 for no effect and ±100 for the full control effect
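Protein mix (5X: 125 nM each GST-E1A, His-CtBP) was incubated with pinned compound 2 h at 37 deg C in dark, in 50 mM Tris pH 8.0 buffer with 300 mM NaCl. Glutathione donor and nickel acceptor beads followed; AlphaScreen signal read after 1 h.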
S2 tox – Viability Counterscreen for Primary qHTS for Inhibitors of ATXN expression; S2 cells (HEK-293 line with an ATXN2-luciferase reporter) viability, CellTiter-Fluor protease fluorescence, 24 h; Potency, µM (titrated, usually from 56.7 µM), usual class: cytotoxic; 400,000 tested, 0.49% active; AID 651635, 2014; note: potency is the fitted concentration of half-maximal effect; nearly all actives have a fitted effect of over 40% in size
Active calls of the source: *; ! = a repeat was not active. Shown are actives, neighbours in structure and some others; about 2.8% of the full set was active somewhere. Unless noted, calls come from the whole dose curve; as a rule, active = well fitted curve in the direction sought with a large enough effect; inconclusive = small, poorly fitted or top-dose-only effect, or another doubt; inactive = no such curve, though single readings can be large; an effect the other way counts as inactive or inconclusive.

C[N+]1(CC(=O)c2cccc([N+](=O)[O-])c2)CCOCC1 was read as HepG2 viability 3% and TGFb inhibitor -6%.
Screening Cc1cccc(NC(=S)NCCSc2ccc(Cl)cc2)c1 returned HepG2 viability 2.5µM*, ATXN2 expr inh -19%, Six1-Eya2 blk 4, TGFb inhibitor inconclusive, CtBP-E1A inh 0 and S2 tox inactive.
`COc1ccc(OC)c(Nc2nc(NCCCN(C)C)nc(N)c2[N+](=O)[O-])c1` gave HepG2 viability 16µM*, ATXN2 expr inh inconclusive, Six1-Eya2 blk inconclusive, TGFb inhibitor inconclusive, CtBP-E1A inh inconclusive and S2 tox inactive.
For Cc1ccc(NC(=S)NC(NC(=O)c2ccccc2C)C(Cl)(Cl)Cl)c(C)c1 (stereo not drawn) the results were HepG2 viability -31%, ATXN2 expr inh 1%, Six1-Eya2 blk -4, TGFb inhibitor 22µM*, CtBP-E1A inh 1 and S2 tox inactive.
`O=C(Nc1cccc(C(=O)O)c1)Nc1ccc2c(c1)OCO2` gave HepG2 viability -29%, ATXN2 expr inh 5µM*, Six1-Eya2 blk 7, TGFb inhibitor -4%, CtBP-E1A inh -5 and S2 tox inactive.
`O=C1C(=C(O)c2ccccc2)C(=O)c2ccccc21` gave HepG2 viability -13%, ATXN2 expr inh -2%, Six1-Eya2 blk -3, TGFb inhibitor 113%, CtBP-E1A inh -7 and S2 tox inactive.
CCOc1ccc(NC(=O)c2cc(S(=O)(=O)N3CCCCCC3)cn2C)cc1 was read as HepG2 viability 12%, ATXN2 expr inh 8%, TGFb inhibitor -1% and S2 tox inactive.
For COCCCNC(=O)c1ccc2c(c1)N(Cc1ccccc1)C(=O)c1ccccc1S2 the results were HepG2 viability -34% and TGFb inhibitor -20%.
Screening CC(C)C[C@@H](CN1CCC[C@@H]1CN1C(=S)NC[C@@H]1Cc1ccccc1)N1C[C@H](Cc2ccc(O)cc2)N(CC2CCCCCC2)C1=S returned HepG2 viability -80%, ATXN2 expr inh 22µM*, Six1-Eya2 blk -4, TGFb inhibitor inconclusive, CtBP-E1A inh -5 and S2 tox 14µM*.
`C#CCOCCOCCOCCNc1nc(N2CCN(C(=O)CCCCCCCCCCNC(=O)[C@H](CO)n3cc(CCCSC)nn3)CC2)nc(N2CCN(C(=O)CCCCCCCCCCNC(=O)[C@H](CCCCN)n3cc(CCO)nn3)CC2)n1` gave HepG2 viability -25%, ATXN2 expr inh -18%, Six1-Eya2 blk -9, TGFb inhibitor -16%, CtBP-E1A inh -9 and S2 tox inconclusive.
Screening O=C(COCCOCCOCC(=O)Nc1c(I)cc(I)c(C(=O)O)c1I)Nc1c(I)cc(I)c(C(=O)O)c1I returned ATXN2 expr inh 12% and S2 tox inactive.
CSc1ccc2c(c1)[C@H](N1CCN(C)CC1)Cc1ccccc1S2 was read as S2 tox inactive.
For COc1ccc(OCCNC(=O)C2(C)CCN2Cc2ccc3ccccc3c2)cc1 (stereo not drawn) the results were HepG2 viability -56%, ATXN2 expr inh inconclusive, Six1-Eya2 blk -10, TGFb inhibitor 14µM*, CtBP-E1A inh -13 and S2 tox inconclusive.
Screening CN(C)CCNC(=O)c1sc2nc(-c3ccccc3)cc(C(F)(F)F)c2c1N returned HepG2 viability 11µM*, ATXN2 expr inh inconclusive, Six1-Eya2 blk -5, TGFb inhibitor inconclusive, CtBP-E1A inh -19 and S2 tox inactive.
`CCC(=O)NC[C@H](Cc1ccc(OCCc2nc(-c3ccccc3)oc2C)cc1)NC(C)=CC(=O)c1ccc(C(F)(F)F)cc1` gave ATXN2 expr inh 22µM*.
For COc1cccc(-n2c(SC)nnc2C2CCN(Cc3nc4ccccc4s3)CC2)c1 the results were S2 tox inactive.
Cc1cc(C)nc(N/N=C/c2ccccc2OCc2ccc(Br)cc2)n1 was read as HepG2 viability -9%, ATXN2 expr inh 7%, Six1-Eya2 blk 0, TGFb inhibitor 10%, CtBP-E1A inh 4 and S2 tox inactive.
Screening C=CC[C@H](CC(=O)N(CCO)Cc1ccccc1)C(=O)N[C@H](COC(=O)[C@H](CC=C)CC(=O)OC(C)(C)C)Cc1c[nH]c2ccccc12 returned HepG2 viability 4%, ATXN2 expr inh inconclusive, Six1-Eya2 blk -14, TGFb inhibitor inconclusive, CtBP-E1A inh -7 and S2 tox 22µM*.
`CN1OC[C@@H]2CN(Cc3ccc4c(c3)OCO4)[C@H](c3ccc(N4CCCCC4)cc3)C[C@@H]21` gave HepG2 viability -18%, ATXN2 expr inh 5%, Six1-Eya2 blk inconclusive, TGFb inhibitor inconclusive, CtBP-E1A inh inconclusive and S2 tox inactive.
For C[C@H](N)C(=O)N[C@@H](C)C(=O)NC1[C@H]2CN(c3nc4c(cc3F)c(=O)c(C(=O)O)cn4-c3ccc(F)cc3F)C[C@@H]12 (stereo partly drawn) the results were ATXN2 expr inh -2% and S2 tox inactive.
For CSC1=NC2(CCN(C(=O)NC3CCCCC3)CC2)N=C1c1ccc(C(C)(C)C)cc1 the results were HepG2 viability -16%, ATXN2 expr inh 11%, TGFb inhibitor -15% and S2 tox inactive.
`CCOc1ccccc1CNC(=O)c1nc(-c2ccc(Cl)cc2)n2c1CCCCC2` gave HepG2 viability -25%, ATXN2 expr inh -2%, TGFb inhibitor inconclusive and S2 tox inactive.
`N=C(N)SCc1nc2ccccc2c(=O)n1-c1ccccc1` gave HepG2 viability 2%, ATXN2 expr inh 0%, Six1-Eya2 blk -82*!, TGFb inhibitor 19%, CtBP-E1A inh -83*! and S2 tox inactive.
Cc1ccc(-n2ncc(C(=O)NCCN3CCc4ccccc4C3)c2C2CCN(C(=O)OC(C)(C)C)CC2)cc1 was read as HepG2 viability -100% and TGFb inhibitor inconclusive.
Screening CCOC(=O)C1CCN(S(=O)(=O)c2ccc3[nH]c4c(c3c2)CCCC4)CC1 returned HepG2 viability -4%, ATXN2 expr inh 0%, Six1-Eya2 blk -19, TGFb inhibitor -5%, CtBP-E1A inh -14 and S2 tox inactive.
CNC(=O)/C(C#N)=C/c1c(N(Cc2ccccc2)Cc2ccccc2)nc2c(C)cccn2c1=O was read as HepG2 viability 6%, ATXN2 expr inh -7%, Six1-Eya2 blk -10, TGFb inhibitor 13µM*, CtBP-E1A inh -17 and S2 tox inconclusive.
O=C(COc1cccc(Cl)c1)N/N=C\c1cc2ccccc2nc1Cl was read as HepG2 viability 2%, ATXN2 expr inh -25%, Six1-Eya2 blk 7, TGFb inhibitor 8%, CtBP-E1A inh 3 and S2 tox inconclusive.
